In PubChem BioAssay AID2546 (National Center for Advancing Translational Sciences (NCATS), 2010):
Among all 310,000 compounds or so, about 11,000 (3.5%) were called active. Where a call stands in place of a potency, no number is given. Another 8% or so got no clear call; they are omitted. The sample holds actives, similar compounds and a random draw of the others, so the mix is not that of the screen. Unmarked numbers belong to inactive results. Calls follow the shape of the dose curve; as a rule, active = well fitted inhibition curve with a large enough effect; inconclusive = small, poorly fitted or top-dose-only effect, or effect the other way; inactive = flat fitted curve, though single readings scatter.

Experiment: VP16 counterscreen qHTS for inhibitors of ROR gamma transcriptional activity;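 also: Gal4-VP16 expression switched on by copper sulfate through the metallothionein promoter; nearly all actives have a fitted effect of over 50% in size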
Settings: Drosophila S2 Gal4-VP16 UAS-luciferase, luminescence, 20 h; series mostly up to 53.6 µM
Potency is read from the fitted curve at half-maximal effect.

Compound	Potency	activity, negative = inhibition
Cc1ccc(N2CCN(C(=O)c3cccs3)CC2)c(C)c1	inactive	–
Fc1ccc(Br)cc1/C=N/n1cnnc1	inactive	–
O=C(CCCCCNC(=O)c1ccccc1)N/N=C/c1ccccc1	inactive	–
CCOc1c(OC)cccc1C(=O)NCC1(c2ccccc2)CCCC1	inactive	–
O=C(O)c1cccc(NC(=O)c2cc(-c3cccc(Cl)c3)nc3ccccc23)c1	inactive	–
Cc1cccc(N2CCN(C(=O)c3cccc(N4C(=O)C5C6C=CC(C6)C5C4=O)c3)CC2)c1C (stereo unspecified)	inactive	–
O=C(/C(=C/c1cccc(Cl)c1)c1nc2ccccc2[nH]1)c1ccccc1	12.6 µM (active)	–
Cc1cc(C)cc(NC(=O)C2CCCN2S(=O)(=O)c2cccc3cccnc23)c1 (stereo unspecified)	inactive	–
CSCc1nnc(NC(=O)c2ccc(S(=O)(=O)N3CCCCC3C)cc2)o1 (stereo unspecified)	1.41 µM (active)	–
COc1cc(/C=N/NC(=O)c2ccccc2)ccc1OS(=O)(=O)c1ccccc1	inactive	–
CCOc1cc(/C=C/c2nc3ccccc3c(=O)[nH]2)cc(Br)c1OC	inactive	–
COc1ccc(/C=N/NC(=O)c2cccc(C(F)(F)F)c2)cc1	–	6.66% [at 10 µM]
CC(CC(=O)N1CCN(c2ccccc2)CC1)c1ccccc1 (stereo unspecified)	inactive	–
c1ccc(-c2nc(NCc3ccco3)c3ccccc3n2)cc1	inactive	–
O=C1N=C(N2CCc3ccccc3C2)S/C1=C\c1ccc(O)cc1	1.58 µM (active)	–
Cc1onc(C(=O)Nc2ccc3c(c2)OCO3)c1[N+](=O)[O-]	inactive	–
CC(C)c1nc(CNC(=O)CC2C(=O)NCCN2Cc2cccc(F)c2F)cs1 (stereo unspecified)	inactive	–
O=C(/C=C/c1ccco1)NC(=S)N1CCCCC1	22.4 µM (active)	–
O=C(N/N=C/c1cc([N+](=O)[O-])ccc1O)/C(=C\c1cccs1)NC(=O)c1ccccc1	10 µM (active)	–
COCn1c(C(O)c2ccccc2)cc2ccccc21 (stereo unspecified)	inactive	–
Cc1oc(-c2ccccc2F)nc1CS(=O)CC(=O)NCCN1CCCCC1C (stereo unspecified)	inactive	–
O=C(CSc1nnc(-c2ccccc2O)o1)NC1CCCCC1	inactive	–

Compound	Potency	activity, negative = inhibition
COc1ccc(CNS(=O)(=O)c2ccc(-c3cnc(C4CC4)o3)cc2)cc1	inactive	–
CCOc1cc(-c2noc(CCCC(=O)NC3CCCCC3)n2)ccc1OC	inactive	–
COc1ccc(CN2CC(C(=O)NC3CCCCC3)CC2=O)cc1 (stereo unspecified)	inactive	–
COc1ccc(N(CC(=O)Nc2cc(OC)ccc2OC)S(=O)(=O)c2c(C)noc2C)cc1	inactive	–
C=CCc1ccccc1OCC(=O)N/N=C/c1ccccc1OCC	inactive	–
COC(=O)[C@]1(S(=O)(=O)c2ccccc2)C[C@@H]2ON=C(c3ccc(OC)cc3)[C@@H]2C1	inactive	–
CC1CC(=O)Nc2ccccc2N1S(=O)(=O)c1cccs1 (stereo unspecified)	inactive	–
COC(=O)COc1ccc(S(=O)(=O)Nc2ccc(NC(C)=O)cc2)cc1	inactive	–
COc1ccc(C(=O)NCc2nnc(SCC(=O)Nc3cccc(OC)c3)o2)cc1	inactive	–
CSCCC(NC(=O)c1cc([N+](=O)[O-])cc([N+](=O)[O-])c1)c1nc2ccccc2[nH]1 (stereo unspecified)	25.1 µM (active)	–
Cc1c(C)c2ccc(OCC(=O)N3CCN(c4cccc(Cl)c4)CC3)cc2oc1=O	inactive	–
O=C(C1CC1)N1N=C(c2ccc(Br)cc2)CC1(O)C(F)(F)F (stereo unspecified)	inactive	–
Cn1c(=O)oc2cc(S(=O)(=O)NCCC(=O)NCc3ccccc3Cl)ccc21	inactive	–
COC(=O)c1ccc(C(=O)NC2CC(C)(C)Cc3c2cnn3-c2ccc(F)cc2)nc1 (stereo unspecified)	inactive	–
CCCn1c(=S)[nH]c2ccc(C(F)(F)F)cc21	inactive	–
S=C(NCCc1ccccc1)N1CCCCC1	inactive	–
COc1ccc(CNC(=O)/C(C#N)=C/c2cccc(OC)c2OC)cc1	inactive	–
O=C(c1ccc(S(=O)(=O)N2CCCC2)cc1)N1CCN(c2ccccc2F)CC1	inactive	–
CCCCNC(=O)CN1C(=O)NC(Cc2ccccc2)(Cc2ccccc2)C1=O	inactive	–
O=C(CCCl)Nc1ccc(S(=O)(=O)NCc2ccco2)cc1	inactive	–
CCOc1cc2[nH]c(=S)n(Cc3ccc(C(=O)NCCOC)cc3)c(=O)c2cc1OCC	inactive	–
CC(=O)c1cccc(NC(=O)C2COc3ccccc3O2)c1 (stereo unspecified)	inactive	–

Compound	Potency	activity, negative = inhibition
CN1CCN(C(=O)c2cnn(-c3ccccc3)c2NC(=O)c2ccc([N+](=O)[O-])cc2)CC1	inactive	–
O=C(C1CC(=O)N(c2ccc(Br)cc2)C1)N1CCCC1 (stereo unspecified)	inactive	–
O=Cc1cn(Cc2ccccc2)nc1-c1cccnc1	inactive	–
Cc1c(C(=O)NC2CCCCC2)oc2ccccc12	inactive	–
COc1ccc(CCn2c(-c3ccco3)nc3nc4ccccc4nc32)cc1OC	inactive	–
CCOc1ccc2nc(Nc3nc4ccc(NC(C)=O)cc4s3)sc2c1	7.08 µM (active)	–
COc1cc(NS(=O)(=O)c2ccc(NC(C)=O)cc2)cc(OC)c1	20 µM (active)	–
C=CCN1CCN(C(=O)CCCc2ccccc2)CC1	7.94 µM (active)	–
CCC(C(=O)NCCC(C)C)N(Cc1ccccc1Cl)C(=O)c1snc(C(N)=O)c1N (stereo unspecified)	inactive	–
COc1ccc(C(=O)NCc2nnc(SCC(=O)NC3=NCCS3)n2C)cc1	inactive	–
C/C(=N\NC(=O)NC1CCCCC1)c1ccc(OC(F)F)cc1OC(F)F	inactive	–
O=C(CCN1c2ccccc2Sc2ccccc21)Nc1ccccc1	inactive	–
CC1=C(C(=O)OCC2CCCCC2)C(c2ccc(F)cc2)NC(=O)N1 (stereo unspecified)	inactive	–
Cc1ccnc(NS(=O)(=O)c2ccc(NC(=O)c3oc4ccc(F)cc4c3C)cc2)n1	inactive	–
COc1ccc(CNC(=O)C2CCN(S(=O)(=O)c3ccc(SC)cc3)CC2)cc1	inactive	–
CCOC(=O)c1c(NC(=O)C(C)Sc2c[nH]c3ccccc23)sc2c1CCC2 (stereo unspecified)	inactive	–
Cc1cnc(CNc2nc(-c3cccnc3)nc3ccccc23)cn1	inactive	–
COc1ccc(C(=O)NC(=S)NNC(=O)c2c(-c3ccccc3)noc2C)cc1	5.62 µM (active)	–
COc1ccccc1N(CC(=O)N/N=C(\C)c1ccccc1O)S(=O)(=O)c1ccc(C)cc1	0.708 µM (active)	–
COc1ccc(N)c(OC)c1	inactive	–
Cc1cccc(NC(=S)NC(=O)c2ccc(Br)o2)c1	inactive	–
CCOC(=O)C1(Cc2ccccc2C)CCCN(C(=O)CCc2c(C)noc2C)C1 (stereo unspecified)	inactive	–

Compound	Potency	activity, negative = inhibition
C=CS(=O)c1sc(Cl)c(N2CCOCC2)c1[N+](=O)[O-] (stereo unspecified)	3.98 µM (active)	–
Cc1cc(C(=O)NNC(=S)Nc2ccccc2C)cs1	inactive	–
COc1ccc(N(C(=O)c2snc(C(N)=O)c2N)C(C(=O)NC2CCCC2)c2ccc(C)o2)c(OC)c1 (stereo unspecified)	inactive	–
O=C(c1ccc(Cl)cc1)n1cnc2ccccc21	inactive	–
CCc1cc(=O)oc2c(C)c(OCC(=O)N3CC[C@@]4(O)CCCC[C@H]4C3)ccc12	inactive	–
CC(C)c1ccc(C(=O)OC2CCOC2=O)cc1 (stereo unspecified)	inactive	–
COc1ccc(C(=O)CSc2nnc(-c3ccco3)o2)cc1	inactive	–
CCC(=O)Nc1ccc2nn(-c3ccc(F)cc3)nc2c1	inactive	–
COc1ccccc1-c1n[nH]c2c1[C@H](C)CC[C@H]2C(C)C	12.6 µM (active)	–
COc1ccc(C(=O)NC(C)CCc2ccccc2)c(OC)c1 (stereo unspecified)	inactive	–
CC(C)OCCCNC(=O)CN1C(=O)/C(=C/c2ccccc2F)Oc2ccccc21	inactive	–
CC(=O)c1ccc(NC(=O)c2ccc(-n3cncn3)c([N+](=O)[O-])c2)cc1	inactive	–
COc1ccc(S(=O)(=O)N2CCC(C(=O)NCc3ccco3)CC2)cc1C	inactive	–
c1ccc(-c2cn3c(n2)CCc2ccc4cccnc4c2-3)cc1	7.94 µM (active)	–
COc1ccc(OC)c(Nc2nc(-c3ccc(O)c(O)c3)cs2)c1	8.91 µM (active)	–
COC(=O)c1cccc(N(C(=O)CNC(=O)c2cccs2)C(C(=O)NCC2CCCO2)c2ccc(OC)c(OC)c2)c1 (stereo unspecified)	inactive	–
CCN(CC(=O)Nc1cccc(S(N)(=O)=O)c1)Cc1nc2ccccc2c(=O)[nH]1	7.94 µM (active)	–
Cc1ccc(SCc2c(C(=O)N/N=C/C3CC=CCC3)nnn2-c2nonc2N)cc1 (stereo unspecified)	inactive	–
O=C(CCCN1C(=O)/C(=C/c2ccco2)SC1=S)Nc1ccccc1	12.6 µM (active)	–
O=C(Nc1cccnc1)c1cc(Cl)ccc1Cl	inactive	–
COc1ccc(C(=O)Nc2ccccc2C(=O)N/N=C/c2ccc(O)c(OC)c2)cc1	0.316 µM (active)	–
O=c1[nH]c(=S)[nH]c2[nH]c(=S)[nH]c12	inactive	–

Compound	Potency	activity, negative = inhibition
CC1CC(C)CN(S(=O)(=O)c2cccc3nonc23)C1 (stereo unspecified)	inactive	–
CN(c1ccccc1)S(=O)(=O)c1cc(C(=O)OCC(=O)N2CCN(C(=O)c3ccco3)CC2)ccc1Cl	inactive	–
COc1ccc(S(=O)(=O)Nc2cccnc2)c(Cl)c1Cl	inactive	–
Cc1cc(NC(=O)c2ccco2)c(=O)n(Cc2c(F)cccc2Cl)c1	inactive	–
CC(C)NC(=S)NN=C1CCCCCCCCCCC1	5.01 µM (active)	–
Cc1ccc(S(=O)(=O)NC(=O)c2cccc(C)c2)cc1	inactive	–
COc1ccc(C2/C=C\CN(Cc3ccco3)C(C)C(=O)N2Cc2ccc(F)cc2)cc1 (stereo unspecified)	inactive	–
COCn1c(COc2ccccc2)nc2ccccc21	inactive	–
CCCC(=O)N(CCc1ccccc1)Cc1nc2ccccc2c(=O)[nH]1	inactive	–
Cc1cc(Nc2ccc(Cl)cc2)nc(N2CCOCC2)n1	inactive	–
COc1cccc2cc(C(=O)NCc3ccc(C)cc3)c(=N)oc12	inactive	–
O=C1CCC(C(=O)N2CCCCO2)CN1Cc1cccc(C(F)(F)F)c1 (stereo unspecified)	inactive	–
COc1ccc(S(=O)(=O)N2CCSCC2)cc1	inactive	–
COc1ccc(Cn2c(=S)[nH]c3cc(C(=O)NCCCN4CCOCC4)ccc3c2=O)cc1	inactive	–
COc1ccccc1NC(=O)/C=C/C(N)=O	4.47 µM (active)	–
Cc1nn(CCCC(=O)NCc2ccccc2Cl)c(=O)c2nccn12	inactive	–
O=C(c1cc(C(F)(F)F)cc(C(F)(F)F)c1)N1CCC[C@@]2(CCN(c3ccccn3)C2)C1	inactive	–
CSc1ncccc1C(=O)Nc1ccc(C)cn1	inactive	–
